# Source: the supplement of paper PMC3334620
# Over roughly 33,000 sequences, “E-score (-0.5 to 0.5)” has its median near -0.053; the highest 2% begin near 0.37. Shown is part of a subset that was picked to be rich in the highest values.
# Molecular target: Hap1 (UniProt P0CE41)
# Assay: PBM E-score (8-mer binding enrichment) (E-score (-0.5 to 0.5)); higher = stronger / more preferred TF binding
# Details: protein concentration: 200 nM; construct: GST-DNA-binding domain
# Experimental: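 Universal 'all 10-mer' protein binding microarrays (Agilent AMADID 015681) probed with GST-tagged S. cerevisiae TFs (full-length or DBD) made by in vitro transcription/translation (PURExpress), about 100-200 nM. Bound TF was detected with fluorescent anti-GST. Each ungapped 8-mer (which stands for itself and its reverse complement) is scored by the PBM enrichment score (E-score), a modified Wilcoxon-Mann-Whitney statistic from -0.5 to +0.5, computed with the Universal PBM Analysis Suite. Scale: above 0.35 generally sequence-specific binding.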
# UniProt P0CE41, sequence (P0CE41 whole entry): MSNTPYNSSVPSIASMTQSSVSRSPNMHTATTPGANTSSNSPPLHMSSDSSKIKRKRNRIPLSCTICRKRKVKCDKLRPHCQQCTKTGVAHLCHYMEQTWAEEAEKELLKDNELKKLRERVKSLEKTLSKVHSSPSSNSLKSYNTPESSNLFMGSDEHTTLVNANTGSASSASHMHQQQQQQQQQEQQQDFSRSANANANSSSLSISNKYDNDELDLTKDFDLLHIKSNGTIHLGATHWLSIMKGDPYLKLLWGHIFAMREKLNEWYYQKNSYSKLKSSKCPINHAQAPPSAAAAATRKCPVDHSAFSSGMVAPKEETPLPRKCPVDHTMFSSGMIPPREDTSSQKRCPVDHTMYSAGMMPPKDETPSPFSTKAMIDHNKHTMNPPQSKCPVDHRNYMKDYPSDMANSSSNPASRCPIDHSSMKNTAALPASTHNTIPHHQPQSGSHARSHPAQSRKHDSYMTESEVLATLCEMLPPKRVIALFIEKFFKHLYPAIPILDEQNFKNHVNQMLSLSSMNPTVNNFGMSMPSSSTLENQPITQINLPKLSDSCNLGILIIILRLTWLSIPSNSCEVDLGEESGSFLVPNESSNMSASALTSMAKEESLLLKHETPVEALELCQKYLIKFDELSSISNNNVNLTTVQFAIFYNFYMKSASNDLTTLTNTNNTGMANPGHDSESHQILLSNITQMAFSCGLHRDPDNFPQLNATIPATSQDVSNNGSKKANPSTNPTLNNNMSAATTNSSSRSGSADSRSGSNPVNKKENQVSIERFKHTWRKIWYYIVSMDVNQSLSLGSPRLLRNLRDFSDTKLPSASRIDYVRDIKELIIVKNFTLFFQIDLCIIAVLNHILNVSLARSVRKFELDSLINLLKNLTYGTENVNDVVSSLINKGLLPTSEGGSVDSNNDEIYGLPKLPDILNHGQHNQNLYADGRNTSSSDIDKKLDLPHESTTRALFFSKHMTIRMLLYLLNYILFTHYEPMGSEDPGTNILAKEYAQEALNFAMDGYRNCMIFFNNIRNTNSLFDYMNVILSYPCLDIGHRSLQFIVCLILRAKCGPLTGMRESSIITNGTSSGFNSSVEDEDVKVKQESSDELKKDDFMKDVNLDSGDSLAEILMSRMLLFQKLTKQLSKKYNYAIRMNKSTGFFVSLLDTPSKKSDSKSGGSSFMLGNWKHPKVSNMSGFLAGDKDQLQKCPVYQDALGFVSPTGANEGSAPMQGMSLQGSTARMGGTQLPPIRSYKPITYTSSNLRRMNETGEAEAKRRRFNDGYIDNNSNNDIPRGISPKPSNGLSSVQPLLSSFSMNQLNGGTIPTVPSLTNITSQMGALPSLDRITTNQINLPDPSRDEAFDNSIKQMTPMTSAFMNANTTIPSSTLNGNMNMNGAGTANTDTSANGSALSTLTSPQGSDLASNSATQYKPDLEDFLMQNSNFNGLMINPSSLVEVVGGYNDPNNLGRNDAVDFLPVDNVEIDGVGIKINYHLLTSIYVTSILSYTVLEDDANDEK
row,Sequence,PBM E-score
1,CCCGGTAA,0.387
2,CTCTCGGA,0.4
3,AGGACGAG,-0.282
4,CTCGAAGA,-0.152
5,AATTTCCG,0.437
6,ATACCGCG,0.21
7,ATTCTGGC,-0.0263
8,TACTCCGA,0.375
9,AACTCCCT,-0.0179
10,CGGCTTAG,0.229
11,GGCCGGCC,0.367
12,GGGACATA,0.0939
13,GTACGGTA,0.0448
14,ACGAGCTA,-0.108
15,AAGCTCCG,0.411
16,ATAGCCGG,0.397
17,ATTTTCGG,0.396
18,TGCCGTAA,0.0155
19,TATTGCGA,0.0517
20,TACCGGAA,0.442
21,CTCTGTCA,-0.296
22,AATTGCAG,-0.0487
23,GTCCGGAC,0.454
24,AAGTCCTG,-0.0784
25,AGCTCGAC,-0.227
26,ACGGACCC,0.278

row,Sequence,PBM E-score
1,AGGACGAA,0.128
2,CGGACCCA,0.346
3,AAATTGAG,-0.0939
4,AGCGGAGA,0.276
5,GACGGGCC,0.142
6,CAGTAAAC,0.00777
7,AATCCCGA,0.409
8,ATCCGAAG,0.326
9,GAACCCGA,0.23
10,ATTGACCC,-0.0115
11,ATGGCTCA,-0.343
12,AACGCCCC,0.128
13,GGGGTTAA,0.386
14,CGTTCGTA,0.0644
15,CCGGAATA,0.357
16,AGATAGCC,0.0418
17,ATATCGTC,0.0615
18,GCCTTAGA,-0.04
19,ATACCCCG,0.346
20,ACCCGGAG,0.423
21,TGTCCTAA,-0.338
22,CGGATATC,0.39
23,CTGCCGGC,0.322
24,GGGAGCAA,0.0117
25,CGGATAAC,0.359
26,CCGGACTA,0.404

row,Sequence,PBM E-score
1,AACGGAGC,0.241
2,AATTTCCA,0.0738
3,AGCATCCG,0.215
4,CCTCCGTC,0.113
5,TCCCGGAA,0.397
6,TCTCAAGA,-0.0524
7,AAACGTCG,0.00491
8,CTCGGACC,0.375
9,GACGGAAC,0.174
10,CGGGACGA,0.0655
11,AGTCCAAA,-0.119
12,AGCTCCAA,-0.276
13,CGCCGAAA,0.359
14,AGAATTCT,0.108
15,CTACCGGC,0.29
16,AGGGATTA,-0.136
17,AGTCCATC,-0.027
18,CCGAAAAC,0.379
19,CGGTCCGA,0.435
20,CCCGGCCC,0.341
21,ATCCCCCC,-0.00218
22,ATGGAGTC,-0.104
23,ACGGATTA,0.142
24,GAAGCATC,-0.0716
25,GTGGATCA,-0.21
26,ACGTCCAA,-0.0855

row,Sequence,PBM E-score
1,AGTTGATG,-0.292
2,CCGGATAC,0.323
3,ATCGGAAG,0.236
4,ATCTAGCG,0.00616
5,GCCGGGCA,0.301
6,CCGAAGTA,0.365
7,CGGGCGTA,0.395
8,CGGATCCC,0.28
9,CTGCTGGA,-0.231
10,GAGGCATA,0.00364
11,AGTCCCTC,-0.175
12,ACCCGGAC,0.372
13,ACGCCGCA,0.18
14,CAGATAGG,-0.142
15,AACACAGA,-0.116
16,CCTTATCG,0.241
17,CGAAAGTA,0.0968
18,AAATGCTC,0.0505
19,CCCAGCCC,-0.174
20,GCTCGGAA,0.335
21,GGGTCCAA,0.15
22,ACTCCGCC,0.306
23,ATGCGCGA,0.188
24,TAGAGCAA,-0.296
25,AGGACCCG,0.218
26,CGGCTGAC,0.192

row,Sequence,PBM E-score
1,CCTCCGAA,0.334
2,AACCGAAT,0.301
3,ATATCTCC,0.437
4,AAAGGCGC,-0.0167
5,CACCCCGA,0.229
6,CTCCGGAC,0.454
7,ATCACGGC,0.134
8,AATCCAGT,0.219
9,CCTTAGGC,-0.184
10,ATCTATCG,0.268
11,ACGTCCTG,-0.211
12,AGGACGTA,0.00968
13,AGGTGCTA,-0.132
14,AGTTATCC,0.106
15,AGCCCGGA,0.39
16,GCCCTCGC,-0.0401
17,GGCCGAAC,0.37
18,ACCGAAGA,0.207
19,AGCGCAGG,0.00092
20,CATTCGGA,0.321
21,CGTCGGAA,0.306
22,CTACCGAA,0.0576
23,ACGCTCGA,-0.125
24,CCGCACCC,0.209
25,CCCAATTC,-0.135
26,ATCTCCGA,0.486

row,Sequence,PBM E-score
1,ATAGCCGA,0.372
2,CTATCCGC,0.257
3,CATGGACA,-0.324
4,AATCTCCC,0.00843
5,AGACCTTA,-0.154
6,CGGCCGGA,0.436
7,ATGGACGA,0.0824
8,CGGGATTA,0.454
9,AATAGTAT,0.103
10,TCGGACAA,0.394
11,AGCCGATA,0.427
12,ACCTTGAG,-0.113
13,ACCCGGTG,0.249
14,ATCTCGGA,0.385
15,ACCGATAC,0.371
16,GTACGGAA,0.28
17,GGCCGAAA,0.405
18,ACAGTACA,-0.00621
19,CTGGAGGC,-0.096
20,AGGCCGGC,0.271
21,AGAAATAA,0.0188
22,ACCGGGAA,0.35
23,GCCCAGCA,-0.0648
24,CCGGAGCG,0.359
25,CTAACGGA,0.38
26,CTCTACAG,-0.311

row,Sequence,PBM E-score
1,AGGATTTC,0.0343
2,CGATAAAA,0.382
3,AATACCGC,0.304
4,ATATTTCA,-0.15
5,ACCGGATA,0.359
6,TTACGGAA,0.317
7,AACACCGC,0.278
8,ATTTCCAG,0.129
9,ATGCCGGA,0.4
10,GTCGGAGA,0.355
11,GACGATAC,0.0839
12,CCGCCTTA,-0.0179
13,GACGGAAA,0.314
14,AGGCTGTG,-0.019
15,ATTGCTCG,0.137
16,AAGTCCGC,0.427
17,GTACGATA,-0.189
18,CCGCAACG,0.216
19,ATGACCGG,0.276
20,AAGTCCAG,-0.056
